Data as given in the supplement of paper PMC8728848.
This excerpt belongs to a sample that is enriched for the strongest signals.

How the values were obtained:
Assay in all cases: glycan array binding signal (z-score within array); higher = stronger binding
Settings in all cases: glycan notation: IUPAC condensed, linker removed
[1] = biological target: Fuc(a1-2)Gal(b1-3)[Fuc(a1-4)]GlcNAc
Outline: (§1)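 Glycan array binding is given as a within-array Z-score, which can be read as non-binding when negative. The arrays, 3228 of them, came from the Consortium for Functional Glycomics database and were retained only where the protein sequence was available. Z-scores were averaged across arrays of the same protein sequence at different concentrations or buffers and across linkers.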

Fuc(a1-2)Gal(b1-4)Glc6S = biological target: Fuc(a1-2)Gal(b1-4)Glc6S
Outline: as §1

[2] = biological target: Fuc(a1-2)Gal(b1-4)[Fuc(a1-3)]GlcNAc(b1-3)Gal(b1-4)[Fuc(a1-3)]GlcNAc
Outline: as §1

Fuc(a1-2)Gal6S(b1-4)Glc = biological target: Fuc(a1-2)Gal6S(b1-4)Glc
Outline: as §1

[3] = biological target: Fuc(a1-2)[GalNAc(b1-3)]Gal
Outline: as §1

[4] = biological target: Fuc(a1-3)[Gal(b1-4)]Glc6S
Outline: as §1

[5] = biological target: Fuc(a1-3)[Gal(b1-4)]GlcNAc(b1-3)GalNAc
Outline: as §1

[6] = biological target: Fuc(a1-3)[Gal3S(b1-4)]GlcNAc6S
Outline: as §1

Gal(a1-2)Gal = biological target: Gal(a1-2)Gal
Outline: as §1

Gal(a1-3)Gal = biological target: Gal(a1-3)Gal
Outline: as §1

[7] = biological target: Gal(a1-3)Gal(b1-4)GlcNAc(b1-3)GalNAc
Outline: as §1

[8] = biological target: Gal(a1-4)Gal(b1-4)GlcNAc(b1-2)Man(a1-3)[Gal(a1-4)Gal(b1-4)GlcNAc(b1-2)Man(a1-6)]Man(b1-4)GlcNAc(b1-4)GlcNAc
Outline: as §1

Gal(a1-6)Glc = biological target: Gal(a1-6)Glc
Outline: as §1

[9] = biological target: Gal(b1-4)GlcNAc(b1-2)Man(a1-6)[Man(a1-3)]Man(b1-4)GlcNAc(b1-4)GlcNAc
Outline: as §1

[10] = biological target: Gal(b1-4)GlcNAc(b1-3)Gal(b1-4)GlcNAc
Outline: as §1

[11] = biological target: Gal(b1-4)GlcNAc(b1-3)[Gal(b1-4)GlcNAc(b1-6)]GalNAc
Outline: as §1

[12] = biological target: Gal(b1-4)GlcNAc(b1-6)GalNAc
Outline: as §1

GalNAc(b1-3)Gal = biological target: GalNAc(b1-3)Gal
Outline: as §1

[13] = biological target: GalNAc(b1-3)Gal(a1-4)Gal(b1-4)GlcNAc(b1-3)Gal(b1-4)Glc
Outline: as §1

[14] = biological target: GlcNAc(b1-2)[GlcNAc(b1-4)]Man(a1-3)[GlcNAc(b1-2)Man(a1-6)]Man(b1-4)GlcNAc(b1-4)GlcNAc
Outline: as §1

GlcNAc(b1-4)GlcNAc = biological target: GlcNAc(b1-4)GlcNAc
Outline: as §1

GlcNAc(b1-6)GalNAc = biological target: GlcNAc(b1-6)GalNAc
Outline: as §1

Man(a1-2)Man(a1-3)Man = biological target: Man(a1-2)Man(a1-3)Man
Outline: as §1

[15] = biological target: Man(a1-2)Man(a1-3)[Man(a1-2)Man(a1-6)]Man(a1-6)[Man(a1-2)Man(a1-2)Man(a1-3)]Man
Outline: as §1

[16] = biological target: Man(a1-3)[Man(a1-6)]Man(a1-6)[Man(a1-3)]Man(b1-4)GlcNAc(b1-4)GlcNAc
Outline: as §1

[17] = biological target: Neu5Ac(a2-3)Gal(b1-3)GlcNAc(b1-3)Gal(b1-3)GlcNAc
Outline: as §1

[18] = biological target: Neu5Ac(a2-3)Gal(b1-3)[Fuc(a1-4)]GlcNAc(b1-3)Gal(b1-3)[Fuc(a1-4)]GlcNAc
Outline: as §1

[19] = biological target: Neu5Ac(a2-3)Gal(b1-3)[Neu5Ac(a2-3)Gal(b1-4)]GlcNAc
Outline: as §1

[20] = biological target: Neu5Ac(a2-3)Gal(b1-4)GlcNAc(b1-6)[Gal(b1-3)]GalNAc
Outline: as §1

[21] = biological target: Neu5Ac(a2-3)Gal(b1-4)[Fuc(a1-3)]GlcNAc(b1-3)GalNAc
Outline: as §1

[22] = biological target: Neu5Ac(a2-3)GalNAc(b1-4)GlcNAc
Outline: as §1

[23] = biological target: Neu5Ac(a2-6)Gal(b1-4)GlcNAc
Outline: as §1

[24] = biological target: Neu5Ac(a2-6)Gal(b1-4)GlcNAc(b1-2)Man(a1-3)Man(b1-4)GlcNAc(b1-4)GlcNAc
Outline: as §1

[25] = biological target: Neu5Ac(a2-6)Gal(b1-4)GlcNAc(b1-2)Man(a1-3)[Man(a1-6)]Man(b1-4)GlcNAc(b1-4)GlcNAc
Outline: as §1

[26] = biological target: Neu5Ac(a2-6)Gal(b1-4)GlcNAc(b1-2)Man(a1-6)[Man(a1-3)]Man(b1-4)GlcNAc(b1-4)GlcNAc
Outline: as §1

Neu5Ac(a2-8)Neu5Ac = biological target: Neu5Ac(a2-8)Neu5Ac
Outline: as §1

[27] = biological target: Neu5Ac(a2-8)Neu5Ac(a2-8)Neu5Ac(a2-3)[GalNAc(b1-4)]Gal(b1-4)Glc
Outline: as §1

[28] = biological target: Neu5Ac(a2-8)Neu5Ac(a2-8)Neu5Ac(a2-8)Neu5Ac(a2-3)[GalNAc(b1-4)]Gal(b1-4)Glc
Outline: as §1

B1: cupB6 (Pseudomonas aeruginosa), Q02SP7 (protein)
chain: MSMRLFPGRVSLRRRPGAQARQALVLGLCCLTGGQAWALNEVALNCSFGNGKGLPWRVVNELTSGTAKGTVLFARPVSLFLSYKPQASQEAHELVLGGNWSGVGYPGPYGTVASDVKGIGYRISVDAQDGVKRVIPVDNQPHALDKRVTSFSGSTTSDYLQELVLTVDPGELPAGDLKVTSVSGSATLNLWAVDRLKGEASIGSVLAVPADNYPTGVCRKPYSLIGPASIAIGGGPPPPPIPKKCKVEVGREINVKLGSVALKNFPRVNDTSTERSFDISLSECAALAKPEIAFRDKYVSAQQADPTILSLKSGGAAGFGIVVKNGLDQQRIRFDGTPYPMRRVGDSADLPLSAAYIRIGAEGELKAGVADGAAEFTFTFP
- glycan array binding signal (z-score) [1]: 19.6
- glycan array binding signal (z-score) (Fuc(a1-2)Gal(b1-4)Glc6S): 0.336
- glycan array binding signal (z-score) [2]: 0.023
- glycan array binding signal (z-score) (Fuc(a1-2)Gal6S(b1-4)Glc): 0.068
- glycan array binding signal (z-score) [3]: -0.269
- glycan array binding signal (z-score) [4]: -0.171
- glycan array binding signal (z-score) [5]: 0.027
- glycan array binding signal (z-score) [6]: 0.36
- glycan array binding signal (z-score) (Gal(a1-2)Gal): -0.079
- glycan array binding signal (z-score) (Gal(a1-3)Gal): -0.05
- glycan array binding signal (z-score) [7]: 0.099
- glycan array binding signal (z-score) [8]: 0.472
- glycan array binding signal (z-score) (Gal(a1-6)Glc): -0.09
- glycan array binding signal (z-score) [9]: 0.004
- glycan array binding signal (z-score) [10]: -0.185
- glycan array binding signal (z-score) [11]: -0.207
- glycan array binding signal (z-score) [12]: -0.128
- glycan array binding signal (z-score) (GalNAc(b1-3)Gal): 0.216
- glycan array binding signal (z-score) [13]: -0.12
- glycan array binding signal (z-score) [14]: -0.121
- glycan array binding signal (z-score) (GlcNAc(b1-4)GlcNAc): -0.037
- glycan array binding signal (z-score) (GlcNAc(b1-6)GalNAc): -0.194
- glycan array binding signal (z-score) (Man(a1-2)Man(a1-3)Man): 0.328
- glycan array binding signal (z-score) [15]: 0.065
- glycan array binding signal (z-score) [16]: -0.11
- glycan array binding signal (z-score) [17]: 0.048
- glycan array binding signal (z-score) [18]: 0.124
- glycan array binding signal (z-score) [19]: -0.26
- glycan array binding signal (z-score) [20]: -0.006
- glycan array binding signal (z-score) [21]: 0.376
- glycan array binding signal (z-score) [22]: -0.177
- glycan array binding signal (z-score) [23]: -0.15
- glycan array binding signal (z-score) [24]: 0.058
- glycan array binding signal (z-score) [25]: 0.325
- glycan array binding signal (z-score) [26]: 0.107
- glycan array binding signal (z-score) (Neu5Ac(a2-8)Neu5Ac): -0.002
- glycan array binding signal (z-score) [27]: -0.074
- glycan array binding signal (z-score) [28]: -0.043
